About 83,000 compounds went through this panel and 20% of them were active in at least one assay; those are over-represented in the sample as a whole.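 Negative percent growth values reflect cell death: -40 means 40% of the cells present at the start died, and -100 means all died.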 Unmarked numbers belong to inactive results. The calls were made as follows: active = growth percent below 10; inactive = the rest.
The molecules below were run on SNB-75 CNS (assay: NCI-60 one-dose screen, 48 h (100 = growth as untreated, 0 = no growth, -100 = all killed)). Conditions: 10 µM.
`CC(=O)OCC1CCCO1` (stereo not drawn) showed a growth of 96.1%.
In the case of `N#CCCc1ccc(O)cc1`, the growth is reported as 88.3%.
`Nc1ccc(N=Nc2ccc(S(=O)(=O)O)cc2)c2ccccc12` gave a growth of 81.6%.
`O=C1OC(=O)C2C1C1(Cl)C(Cl)=C(Cl)C2(Cl)C2C(=O)OC(=O)C21` (stereo not drawn) showed a growth of 89.1%.
Molecule `CCCCCCCCO` has a growth of 90.1%.
`O=c1[nH]nc(SC2CCCCC2)c(=O)[nH]1` was tested, and the growth was 82.3%.
With `Cc1cc(C(O)(c2ccc(Nc3ccccc3)cc2)c2ccc(Nc3ccc(S(=O)(=O)O)cc3)cc2)ccc1N` (stereo not drawn) the growth was 16.8%.
With `CCCNC(=O)c1ccc(S(N)(=O)=O)cc1` the growth was 72.6%.
Work on `CN(C)c1ccc2oc(=O)c3ccccc3c2c1` yielded a growth of 57.1%.
With `Cc1ccc(CCCC(=O)O)c(C)c1` the growth was 79.2%.
`Oc1ccccc1-c1nnco1` gave a growth of 45.5%.
For `COc1ccc(C(O)c2ccccc2)cc1` (stereo not drawn), the growth was 96.1%.
With `CC(=O)NCc1cc(C)c(C)cc1C` the growth was 87.9%.
With `CCC(C)(O)c1ccc(C)cc1` (stereo not drawn) the growth was 91.7%.
`CC(C)(N)COS(=O)(=O)O` gave a growth of 91.5%.
Work on `Cc1cc(C)cc(NCCC#N)c1` yielded a growth of 94.6%.
`O=C(O)CSCSCC(=O)O` gave a growth of 77.2%.
`O/N=C/c1ccc(O)cc1O` was tested, and the growth was 89.3%.
`CCO/C=C1\SC(=S)N(c2cccc(C)c2)C1=O` gave a growth of 80.6%.
In the case of `Cc1cc2ccccc2c(O)c1C#N`, the growth is reported as 78.3%.
In the case of `O=C(O)/C=C/C(=O)NCc1ccccc1`, the growth is reported as 81.9%.
With `Cc1cc2nc(CO)[nH]c2cc1C` the growth was 90.9%.
Molecule `C=CCNc1ccccc1` has a growth of 82.7%.
For `NC(=O)NC(=O)c1ccc(Cl)cc1`, the growth was 93.6%.
`CCOc1ccc(I)cc1` was tested, and the growth was 91.4%.
For `CC(C)C(C#N)(C(C)C)C(C)C`, the growth was 98.6%.
`CCCCOC(OCCCC)c1ccccc1` was tested, and the growth was 88.9%.
`NC(=O)c1ccc(N=C(N)N=C(N)N)cc1` showed a growth of 91.2%.
`CCOc1ccccc1/C=N/Nc1nc2ccccc2o1` was tested, and the growth was 83.9%.
In the case of `CO[C@H]1C[C@@H]2CC[C@@H](C)[C@@](O)(O2)C(=O)C(=O)N2CCCC[C@H]2C(=O)O[C@H]([C@H](C)C[C@@H]2CC[C@@H](O)[C@H](OC)C2)CC(=O)[C@H](C)C=C(C)[C@@H](O)[C@@H](OC)C(=O)[C@H](C)C[C@H](C)/C=C/C=C/C=C1C`, the growth is reported as 13.3%.
`O=C(NCCNC(=O)c1ccc(Cl)cc1Cl)c1ccc(Cl)cc1Cl` showed a growth of 102%.
For `COC(=O)/C=C/C(=O)NC(N)=O`, the growth was 76.2%.
With `Cc1ccc(O)c(C(=O)c2ccccc2)c1` the growth was 96.6%.
`CN(C)c1ccc(C(c2ccc(O)cc2)c2ccc(N(C)C)cc2)cc1` showed a growth of 87.3%.
For `Nc1ccc(N)c([N+](=O)[O-])c1`, the growth was 102%.
`CCOC(=O)c1[nH]c(C)c(C(C)=O)c1C` showed a growth of 78.2%.
`CC(C)C1CCCCC1O` (stereo not drawn) gave a growth of 108%.

Each molecule was assayed on SNB-19 CNS in the same assay as above. Conditions: 10 µM.
With `CC(=O)OCC1CCCO1` (stereo not drawn) the growth was 105%.
In the case of `N#CCCc1ccc(O)cc1`, the growth is reported as 110%.
`Nc1ccc(N=Nc2ccc(S(=O)(=O)O)cc2)c2ccccc12` showed a growth of 106%.
`O=C1OC(=O)C2C1C1(Cl)C(Cl)=C(Cl)C2(Cl)C2C(=O)OC(=O)C21` (stereo not drawn) gave a growth of 106%.
Molecule `CCCCCCCCO` has a growth of 103%.
In the case of `O=c1[nH]nc(SC2CCCCC2)c(=O)[nH]1`, the growth is reported as 103%.
In the case of `Cc1cc(C(O)(c2ccc(Nc3ccccc3)cc2)c2ccc(Nc3ccc(S(=O)(=O)O)cc3)cc2)ccc1N` (stereo not drawn), the growth is reported as 19.7%.
`CCCNC(=O)c1ccc(S(N)(=O)=O)cc1` was tested, and the growth was 107%.
Work on `CN(C)c1ccc2oc(=O)c3ccccc3c2c1` yielded a growth of 81.3%.
Work on `Cc1ccc(CCCC(=O)O)c(C)c1` yielded a growth of 101%.
Work on `Oc1ccccc1-c1nnco1` yielded a growth of 93.2%.
In the case of `COc1ccc(C(O)c2ccccc2)cc1` (stereo not drawn), the growth is reported as 105%.
Molecule `FC(F)(F)c1ccc2c(c1)N(CCCN1CCN(C3CC3)CC1)c1ccccc1S2` has a growth of 43%.
Molecule `CC(=O)NCc1cc(C)c(C)cc1C` has a growth of 109%.
`CCC(C)(O)c1ccc(C)cc1` (stereo not drawn) gave a growth of 97.8%.
`CC(C)(N)COS(=O)(=O)O` showed a growth of 93%.
With `Cc1cc(C)cc(NCCC#N)c1` the growth was 96.5%.
With `O=C(O)CSCSCC(=O)O` the growth was 96.6%.
For `O/N=C/c1ccc(O)cc1O`, the growth was 96.6%.
Work on `CCO/C=C1\SC(=S)N(c2cccc(C)c2)C1=O` yielded a growth of 111%.
`Cc1cc2ccccc2c(O)c1C#N` gave a growth of 100%.
`O=C(O)/C=C/C(=O)NCc1ccccc1` showed a growth of 115%.
`Cc1cc2nc(CO)[nH]c2cc1C` showed a growth of 98%.
Work on `C=CCNc1ccccc1` yielded a growth of 91.5%.
Molecule `NC(=O)NC(=O)c1ccc(Cl)cc1` has a growth of 111%.
Molecule `CCOc1ccc(I)cc1` has a growth of 104%.
`CC(C)C(C#N)(C(C)C)C(C)C` showed a growth of 108%.
`CCCCOC(OCCCC)c1ccccc1` was tested, and the growth was 95.4%.
`NC(=O)c1ccc(N=C(N)N=C(N)N)cc1` gave a growth of 110%.
Work on `CCOc1ccccc1/C=N/Nc1nc2ccccc2o1` yielded a growth of 100%.
In the case of `CO[C@H]1C[C@@H]2CC[C@@H](C)[C@@](O)(O2)C(=O)C(=O)N2CCCC[C@H]2C(=O)O[C@H]([C@H](C)C[C@@H]2CC[C@@H](O)[C@H](OC)C2)CC(=O)[C@H](C)C=C(C)[C@@H](O)[C@@H](OC)C(=O)[C@H](C)C[C@H](C)/C=C/C=C/C=C1C`, the growth is reported as 46.2%.
Work on `O=C(NCCNC(=O)c1ccc(Cl)cc1Cl)c1ccc(Cl)cc1Cl` yielded a growth of 110%.
Molecule `COC(=O)/C=C/C(=O)NC(N)=O` has a growth of 104%.
With `CN(C)c1ccc(C(c2ccc(O)cc2)c2ccc(N(C)C)cc2)cc1` the growth was 97.2%.
Molecule `Nc1ccc(N)c([N+](=O)[O-])c1` has a growth of 99.5%.
In the case of `CCOC(=O)c1[nH]c(C)c(C(C)=O)c1C`, the growth is reported as 94.4%.
